Measured values reported in PubChem BioAssay AID602376 (Johns Hopkins Ion Channel Center, 2012).
Potency and affinity values are given separately. Inconclusive results are not listed. Calls of active or inactive are those of the source.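 How the source made its calls: active means raises choline transporter activity at one or more tested doses and gives a fitted dose-response curve; inconclusive means no clear call, values can overlap the other calls; inactive means no choline transporter activation at any dose, or no curve.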

Target: High affinity choline transporter 1 (Homo sapiens) (UniProt Q9GZV3)
Sequence (Q9GZV3 whole entry, looked up): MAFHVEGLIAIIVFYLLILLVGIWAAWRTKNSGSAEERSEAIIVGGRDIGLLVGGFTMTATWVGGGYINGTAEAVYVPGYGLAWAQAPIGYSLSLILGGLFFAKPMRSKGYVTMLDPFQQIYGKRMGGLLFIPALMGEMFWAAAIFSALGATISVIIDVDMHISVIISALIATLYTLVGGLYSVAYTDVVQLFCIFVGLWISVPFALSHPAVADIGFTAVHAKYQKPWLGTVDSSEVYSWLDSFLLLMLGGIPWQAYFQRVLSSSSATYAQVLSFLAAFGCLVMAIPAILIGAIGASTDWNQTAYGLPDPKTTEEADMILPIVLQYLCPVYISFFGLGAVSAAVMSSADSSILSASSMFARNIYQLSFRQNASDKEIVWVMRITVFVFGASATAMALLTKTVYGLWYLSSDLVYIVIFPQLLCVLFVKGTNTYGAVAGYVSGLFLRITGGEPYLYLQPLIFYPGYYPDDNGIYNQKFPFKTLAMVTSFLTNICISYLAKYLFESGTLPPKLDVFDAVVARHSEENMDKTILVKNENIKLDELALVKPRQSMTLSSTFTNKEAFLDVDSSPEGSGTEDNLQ
Experiment: CHT activators, dose response, cell-based, 10-point CRC, membrane potential dye (AID 602376)
Settings: HEK293-CHT, choline-induced membrane potential dye, cells express CHT LV-AA mutant; series mostly up to 67 µM; percent activation: at the top concentration

Percent activation, inactive:
CCN1C(N(C)CCc2cccs2)=N[C@@H](c2ccccc2)C(C(=O)OC)=C1C 89.2%
Cc1nnc(N2CCC(C(=O)N3CCCCC3)CC2)c2nn(-c3ccc(Cl)cc3)c(C)c12 24.8%
COc1ccc(-c2cc(C(=O)NNC(=O)c3csc(N4CCOCC4)n3)c3ccccc3n2)cc1OC 37.9%
COc1ccc(-c2c3c(=O)n(C)c(=O)n(C)c3cn2C2CCCCC2)cc1 45.3%
Cc1ccccc1OCc1n(CC(=O)OC2CC(C)CCC2C(C)C)c2ccccc2[n+]1C (stereo not drawn) 202%
COc1ccc(C(C)=O)cc1CSc1nc2ccccc2c(=O)n1-c1ccccc1C 82.6%
COc1ccccc1C1CC(c2ccc(Cl)cc2)Nc2ncnn21 (stereo not drawn) 65.7%
COc1ccc(C(N)c2nccc3cc(OC)c(OC)cc23)cc1OC (stereo not drawn) 48.1%
COc1ccc(C(=O)CSc2nnc(CNC(=O)c3ccco3)n2C)cc1 18.6%
COc1ccc(N2CCN(c3oc(COc4ccccc4)nc3C#N)CC2)cc1 63.1%
C=C1CCN(Cc2ccccc2)S(=O)(=O)c2ccccc21 80%
O=c1c2ccccc2n(CC(O)CN2CCOCC2)c2ccccc12 (stereo not drawn) 44.9%
COc1ccccc1N(C(=O)c1ccco1)C(C(=O)NC1CCCC1)c1cccs1 (stereo not drawn) 49.6%
COc1ccc(-c2noc(CSc3nc4ccccc4c(=O)n3-c3ccccc3)n2)cc1OC 48.1%
Cc1ccc(S(=O)(=O)c2nc(-c3ccco3)oc2SC(C)C)cc1 67.7%
CCOC(=O)C1(Cc2ccccc2C(F)(F)F)CCN(Cc2ccon2)CC1 63.5%
CCCC(=O)N1c2ccccc2C(=C2SC(C(=O)OC)=C(C(=O)OC)S2)C(=S)C1(C)C 43.5%
CCOC(=O)c1c(C)n(-c2ccccc2)c2ccc(OCCN(C)C)cc12 34.4%
COc1ccc(CN2CCC(N(CCc3ccccc3)Cc3ccccc3)CC2)c(OC)c1 97.6%
COc1ccc(NC(=O)C(c2ccccc2)N2CCN(c3ccccn3)CC2)cc1Cl (stereo not drawn) 49.1%
O=C(NC1CCCC1)C(c1ccsc1)N(Cc1ccco1)C(=O)Cc1cccs1 (stereo not drawn) 71.2%
Nc1sc(-c2ccccc2)n[n+]1Cc1cccc2cccnc12 135%
Cc1ccccc1SCC(=O)Nc1cc(C(F)(F)F)ccc1N1CCOCC1 68.4%
